We go through 40 compounds from PubChem BioAssay (Tox21).

Records with an inconclusive call do not appear. Values without a mark were called inactive. Calls follow the shape of the dose curve; as a rule, active = well fitted inhibition curve with a large enough effect in the repeat runs; inconclusive = weak or mixed curves; inactive = flat fitted curve, though single readings scatter.
% is scaled to controls: 0 for no effect and ±100 for the full control effect.

This assay in a line: qHTS assay to identify small molecule HDAC inhibitors (AID 1259364). Also: top concentration of the series differs between compounds; nearly all actives have a fitted effect of over 45% in size. As to conditions: HCT-116 HDAC-Glo I/II luminescence, 2 h; series mostly up to 92.4 µM; activity change, negative = inhibition: at the top concentration. The source says:
U.S. Tox21 Program National Center for Advancing Translational Sciences [NCATS] NIH Chemical Genomics Center [NCGC] U.S. Environmental Protection Agency [EPA] National Institutes of Environmental Health Sciences [NIEHS] National Toxicology Program [NTP] U.S. Food and Drug Administration [FDA] Tox21 Assay Overview: Histone deacetylases (HDACs) are a group of epigenetic enzymes that regulate gene expression by histone deacetylation. HDACs are capable of introducing epigenetic modifications and such aberrations contribute to the onset and progression of several human diseases, thus making HDACs a popular therapeutic target. For identifying endogenous class I/II HDAC inhibitors a homogenous, luminogenic HDAC I/II cell based assay was used to measure the relative activity of class I and II HDACs from cells. Wild type HCT-116 cells were used to screen Tox21 libraries for identifying class I/II HDAC inhibitors.
Tox21 Assay Protocol Summary: HCT-116 cells were dispensed at 1,500 per well in 5uL of culture medium into white solid bottom 1536-well plates (Greiner Bio-One, Monroe, NC) using a Multidrop Combi (Thermo Scientific, Waltham, MA) dispenser. The assay plates were incubated at 37 C and 5% CO2 for an overnight, and then 23nL of compounds dissolved in DMSO and positive control were transferred using a Pintool station (Wako, San Diego, CA). The assay plates were incubated at 37C and 5% CO2 for 2hr. After compound treatment, 4uL of HDAC-Glo reagent (Promega Corporation, Madison, WI) was added to each well of the assay plates using Flying Reagent Dispenser (FRD, Aurora Discovery, San Diego, CA) and incubated the assay plates at room temperature for 30min. The luminescence signal was quantified using a ViewLux plate reader (Perkin Elmer, Shelton, CT).
Background: Quantitative high-throughput screening tests each substance at several concentrations.
On to `O=C1Nc2cc(Cl)ccc2Oc2ccccc21`, for which the “activity change, negative = inhibition” value was 0.0087% [at 42.5 µM].
For the compound `CN(C(=O)CCCOc1ccc2[nH]c(=O)ccc2c1)C1CCCCC1`, the “activity change, negative = inhibition” value was 6.25% [at 42.5 µM].
The result for `CCCCCCCCCCCCC(=O)O` reads -4.27%; that for `CC(C)(C)C(=O)OCOP(=O)(COCCn1cnc2c(N)ncnc21)OCOC(=O)C(C)(C)C`, 9.39% [at 42.5 µM]; that for `O=C(C(=O)c1ccc(Br)cc1)c1ccc(Br)cc1`, 4.75% [at 19 µM].
Turning to `CC(C)(C)c1cc(CCC(=O)OCC(COC(=O)CCc2cc(C(C)(C)C)c(O)c(C(C)(C)C)c2)(COC(=O)CCc2cc(C(C)(C)C)c(O)c(C(C)(C)C)c2)COC(=O)CCc2cc(C(C)(C)C)c(O)c(C(C)(C)C)c2)cc(C(C)(C)C)c1O`, the “activity change, negative = inhibition” value was 5.07% [at 42.5 µM].
For `Cn1c(N)nc2nc[nH]c2c1=O`, the “activity change, negative = inhibition” value was -23.2%.
Turning to `O=C(O)c1cn(C2CC2)c2cc(Cl)c(F)cc2c1=O`, the “activity change, negative = inhibition” value is 2.07% [at 42.5 µM].
The result for `C[Si](C)O[Si](C)(C)O[Si](C)(C)O[Si](C)C` reads 2.86%; that for `O=C(/C=C/c1ccc(O)c(O)c1)O[C@@H]1C[C@](O)(C(=O)O)C[C@@H](O)[C@H]1O`, 7.58%; that for `O=S1(=O)c2cccc3cccc(c23)N1CCCN1CCN(c2ccc(F)cc2)CC1`, -4.97% [at 42.5 µM].
For the compound `CC(C)CCCCCCOC(=O)c1ccc(C(=O)OCCCCCCC(C)C)c(C(=O)OCCCCCCC(C)C)c1`, the “activity change, negative = inhibition” value is 3.45%.
`C1CCC2OC2C1` (stereo not given): the “activity change, negative = inhibition” value is 1.62%.
Then `CCc1nn(C2CCCCC2)c2cc(C3(C#N)CCC(C(=O)O)CC3)ccc12` (stereo not given), with -6.82%; and `O=C1[C@H](CC[C@H](O)c2ccc(F)cc2)[C@@H](c2ccc(O)cc2)N1c1ccc(F)cc1`, with 3.95% [at 42.5 µM]; and `Cc1ccc(C(=O)C(C)CN2CCCCC2)cc1` (stereo not given), with 7.73% [at 42.5 µM].
Turning to `CCCCCC(CO)CCC` (stereo not given), the “activity change, negative = inhibition” value was -3.1%.
Then `CCOC(=O)CC(C)C`, with -3.59%; and `CC(C)(C)c1ccc(OCC2CO2)cc1` (stereo not given), with -19.8%; and `CC(=O)c1c(C)c([N+](=O)[O-])c(C(C)(C)C)c([N+](=O)[O-])c1C`, with -5.79%.
As to `Oc1ccc(Sc2ccc(O)cc2)cc1`, the “activity change, negative = inhibition” value was 2.26%.
For the compound `Cl/C(=C\n1cncn1)c1ccc(Cl)cc1Cl`, the “activity change, negative = inhibition” value was 2.3% [at 42.5 µM].
Take `Oc1ccc2c(c1)OCO2`: the “activity change, negative = inhibition” value is -10.5%.
As for `CC(C)c1cccc(C(C)C)c1NC(=O)NS(=O)(=O)c1cc(C(C)(C)O)co1`, the “activity change, negative = inhibition” value was 0.76%.
In the case of `COCCO`, the “activity change, negative = inhibition” value was 4.55%.
`C[C@@H](C1=C(CCN(C)C)Cc2ccccc21)c1ccccn1`: the “activity change, negative = inhibition” value is -0.383% [at 42.5 µM].
In the case of `CC1CCc2cc(F)cc3c(=O)c(C(=O)O)cn1c23` (stereo not given), the “activity change, negative = inhibition” value was 1.9% [at 42.5 µM].
The result for `CC(C)c1ccc2c(C(C)C)cc(C(C)C)c(S(=O)(=O)O)c2c1` reads 3.1%; that for `COCCOCCOCCOCCOC`, 5.3%.
The result for `CN(c1nccc(=O)[nH]1)C1CCN(c2nc3ccccc3n2Cc2ccc(F)cc2)CC1` reads 3.6% [at 42.5 µM]; that for `Cc1cccc(C(C)(C)C)c1O`, -5.31%; that for `O=C(O)Cc1sc(-c2ccccc2)nc1-c1ccc(Cl)cc1`, 6.44% [at 42.5 µM].
Turning to `CC(=O)SCc1ccco1`, the “activity change, negative = inhibition” value is -8.41%.
For `CCCC(=O)OCC`, the “activity change, negative = inhibition” value is -0.4%.
With `CN1CCN(C2=Nc3ccccc3Sc3ccc(Cl)cc32)CC1`, the “activity change, negative = inhibition” value was 0.939% [at 42.5 µM].
Regarding `CC[C@H](C)[C@@H](C(=O)O)n1sc2ccccc2c1=O`, the “activity change, negative = inhibition” value was 0.851%.
For `CN1CCN(C2=Nc3cc(Cl)ccc3Nc3ccccc32)CC1`, the “activity change, negative = inhibition” value was -0.232% [at 42.5 µM].
As to `C#CCOC(=O)[C@@H](C)Oc1ccc(Oc2ncc(Cl)cc2F)cc1`, the “activity change, negative = inhibition” value was 2.23%.
On to `CCOc1cc(OCC)c(C(=O)CCC(=O)O)cc1OCC`, for which the “activity change, negative = inhibition” value was -6.84% [at 42.5 µM].
As to `O=[N+]([O-])c1cc[n+]([O-])cc1`, the “activity change, negative = inhibition” value was 13.8%.
